Screens (PubChem)
Cl transport mod – modulators of human KCC2 chloride dependent transport; Q9H2X9; KCC2 cells, thallium flux FluoZin-2 fluorescence; B-score of Tl+ flux slope (higher = more flux/activation; lower = inhibition) at 10 µM; 190,000 compounds, 2.2% hits;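 active means thallium flux slope and its plate-corrected score both differing from the plate sample mean at a set confidence after two filtering rounds, in either direction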;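 further: slope of fluorescence scaled to starting intensity during 10 to 20 s after thallium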
ROMK primary – human ROMK K+ channel modulation, primary screen; P48048; Tet-inducible ROMK, thallium flux fluorescence; actives lie on both sides; B-score at 10 µM; 130,000 compounds, 2% hits; AID 1918;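 active means signal ratio slope over the read window, or its plate-corrected B-score, at least 3 SD from the plate mean, either direction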;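 further: B-score of the F/F0 ratio slope over 7 to 12 s after thallium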
Measles CPE – protection of cells from measles virus; Measles virus-infected cells, CPE protection, absorbance; protection (pct of control), % at 4 µM; 140,000 compounds, 1.5% hits; AID 841; in the data active means protection mostly above about 24%, no sharp cut-off; inactive means mostly below about 26%
HSV augment – HSV replication enhancement; 220,000 compounds, 0.005% hits; maximum fold increase; HSV replication augmentation in cells, fold increase; in the data active means maximum fold increase above about 1.5; inconclusive means no clear call, values can overlap the other calls; tested in PC3 cells
Arbovirus anti – antivirals against arbovirus infection; inhibition, % at 10 µM; arbovirus infection cell-based antiviral screen; 200,000 compounds, 0.37% hits; in the data active means inhibition above about 30%
ROMK retest – confirmation of human ROMK potassium channel modulators. shares compounds with ROMK primary. ROMK thallium flux, fluorescence ratio; stronger effect = lower value. normalized thallium flux (F/F0 slope) at 10 µM. 3,000 compounds, 54% hits. AID 1917;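 active means Flux at 10 µM at least 3 SD below or above vehicle control mean in one or both replicates; inconclusive means no clear call, values can overlap the other calls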
Of the large screens only hits and unclear results are named; the others gave an inactive call (follow-up assays come after a bar, where shown). Only some compounds are listed: those with a hit (about 4% of all), similar ones and a draw of the others.

CC(=O)c1c(C)nc(-c2cccc([N+](=O)[O-])c2)n1O	ROMK primary -4.7 (no result: Measles CPE) | ROMK retest 0.063
c1csc(CNCc2ccncc2)c1	none (no result: Measles CPE)
CC(C)OCc1c(C(=O)OC/C(O)=C(\C#N)c2nc3ccccc3[nH]2)oc2ccccc12	none (no result: Measles CPE)
COc1ccc(-n2cc(CNC3CCC(O)CC3)c(-c3cccc(F)c3)n2)cc1 (stereo unspecified)	none (no result: Measles CPE)
CC1CCN(c2cc(N)c(Cl)cc2[N+](=O)[O-])CC1	none (no result: Cl transport mod, ROMK primary) | ROMK retest 0.069
CCc1sc(NS(C)(=O)=O)nc1-c1ccccc1	ROMK primary 2.8 | ROMK retest inactive
Cc1ccc2c(n1)sc1c(N)ncnc12	ROMK primary 4.6 (no result: Cl transport mod) | ROMK retest inactive
S=c1[nH]nc(-c2cccs2)n1/N=C/c1cn(-c2ccccc2)nc1-c1cccs1	none (no result: Measles CPE, Arbovirus anti)
Cc1ccc2c(c1)C(=O)CC(O)(C(F)F)O2 (stereo unspecified)	none (no result: ROMK primary, Measles CPE, Arbovirus anti) | ROMK retest inactive
Cc1ccc(C2=NNC(C(O)C(O)C(O)C(C)O)S2)cc1 (stereo unspecified)	none
Cc1cccc(N2C(=O)CC(N3CCN(Cc4ccc(Cl)cc4)CC3)C2=O)c1 (stereo unspecified)	none | ROMK retest inconclusive
O=C(COc1ccccc1)N/N=C/c1ccc2c(c1)OCO2	none (no result: Measles CPE)
N=C1SC(CC(=O)Nc2ccccc2[N+](=O)[O-])C(=O)N1c1ccccc1 (stereo unspecified)	none (no result: ROMK primary, Measles CPE, Arbovirus anti)
CCOC(=O)C=C(C(=O)OCC)C(=O)OCC	none (no result: Measles CPE)
O=C(Nc1cccc(-c2nnc(-c3ccccc3)o2)c1)c1ccc(Br)o1	none (no result: Cl transport mod) | ROMK retest 0.065
CCC(C(=O)Nc1nccs1)(C(F)(F)F)C(F)(F)F	none (no result: Cl transport mod) | ROMK retest inconclusive
COc1ccc(NC(=O)c2ccc(Br)o2)cc1	none
Cc1cccc(C(=O)N2CCC(=O)N(C(COCc3ccc(Cl)cc3)Cc3ccccc3)CC2)c1 (stereo unspecified)	ROMK primary -3.5 | ROMK retest 0.048
Cc1ccc(Cn2c(=N)n(CC(O)COc3ccccc3)c3ccccc32)cc1 (stereo unspecified)	ROMK primary -4.1 | ROMK retest 0.049
O=C(Cn1c(=O)n(CCc2c[nH]c3ccccc23)c(=O)c2cccnc21)Nc1ccccc1F	ROMK primary 2.8 (no result: HSV augment) | ROMK retest inactive
CCN(CC)c1ccc(/C=N/NC(=O)c2cnccn2)cc1	ROMK primary 3.7 (no result: Measles CPE) | ROMK retest 0.1
COc1cccc(OCCn2cccc2/C=C2/C(=N)N3OC(C)=CC3=NC2=O)c1	ROMK primary -3.3 (no result: Measles CPE) | ROMK retest inactive
Cc1ccccc1NC(=S)N(Cc1ccccc1)Cc1cccnc1	none (no result: Measles CPE)
CCOc1ccccc1C1C(C(=O)OC)=C(N)OC2=C1C(=O)CCC2 (stereo unspecified)	none (no result: ROMK primary) | ROMK retest inactive
O=[N+]([O-])c1cc(S(=O)(=O)N2CCCCCC2)ccc1Cl	ROMK primary -3.9 (no result: Measles CPE) | ROMK retest 0.064
CCOC(=O)c1[nH]c2ccccc2c1NC(=S)Nc1cccc(C)c1	none (no result: HSV augment) | ROMK retest inactive
NS(=O)(=O)c1ccc(NC(=O)COC(=O)/C(=C/c2cccs2)c2cccs2)cc1	none (no result: Measles CPE)
CCOC(=O)Nc1nc(-c2ccccc2)c(C(=O)c2ccc(Cl)cc2)s1	ROMK primary 3.2 | ROMK retest inactive
Cc1ccc(NC(=O)C2CCN(S(C)(=O)=O)CC2)cc1C	ROMK primary 1.6 | ROMK retest inactive
OCCN(CC(O)Cn1ccc2ccccc21)CC(O)Cn1ccc2ccccc21 (stereo unspecified)	ROMK primary -4.79 (no result: Cl transport mod, HSV augment) | ROMK retest 0.0558
CC1CCCCC1NC(=O)COC(=O)CNC(=O)c1cccc(F)c1 (stereo unspecified)	ROMK primary -2.1 (no result: Measles CPE) | ROMK retest inactive
O=C(Nc1cccc(N2C(=O)C3C4C=CC(C4)C3C2=O)c1)c1cccs1 (stereo unspecified)	none (no result: Measles CPE)
CC(C)(C)N/N=C1\CC(c2ccccc2)Oc2ccccc21 (stereo unspecified)	none
CC(=O)NC1=NN(C(C)=O)C(C)(c2ccccc2)S1 (stereo unspecified)	none (no result: Cl transport mod, ROMK primary)
CCOC(=O)/C(=C\c1ccccc1)C(=O)c1cc(C(C)=O)c(Nc2ccccc2)s1	none
Nc1ccc2c(c1)C(=O)C(=O)c1ccccc1-2	ROMK primary -5.6 | ROMK retest 0.037
CCCCn1c(=N)n(CC(O)COc2ccc(C)cc2)c2ccccc21 (stereo unspecified)	ROMK primary -7 | ROMK retest 0.048
CCOc1ccccc1/C=N/NC(=O)CNC(=O)c1cccs1	ROMK primary -2.1 (no result: Measles CPE) | ROMK retest inactive
O=C(O)c1ccc(CS(=O)(=O)c2cccc(C(F)(F)F)c2)o1	none (no result: ROMK primary) | ROMK retest inactive
O=C(c1ccco1)N1CCN(C(=O)c2ccc(COc3ccc4c(c3)CCC4)o2)CC1	none (no result: ROMK primary)
Cn1c(=O)c2[nH]c(COc3ccc(C(C)(C)C)cc3)nc2n(C)c1=O	none (no result: ROMK primary, Measles CPE, Arbovirus anti)
CC1CCCC(C)N1/N=C/c1ccc(C#N)cc1 (stereo unspecified)	none (no result: Measles CPE)
CC(C)CC(NC(N)=O)C(=O)OCC(=O)Nc1ccc(OC(F)F)cc1 (stereo unspecified)	none (no result: Measles CPE)
CCOC(=O)C1=C(N)N(c2cc(S(=O)(=O)N3CCOCC3)ccc2Cl)C(=O)C1	none (no result: Measles CPE)
Cc1c(N=C2N=C(NC(=O)Nc3ccc(Cl)cc3)c3ccccc32)c(=O)n(-c2ccccc2)n1C	ROMK primary -3.9 (no result: Cl transport mod, Measles CPE) | ROMK retest 0.06
Cc1ccc(-n2ncc3c(NCc4cccnc4)ncnc32)c(C)c1	none | ROMK retest 0.066
Cc1[nH]n(-c2ccc(Br)cc2)c(=O)c1C=Nc1ccc(S(=O)(=O)Nc2nccs2)cc1	none (no result: ROMK primary) | ROMK retest inactive
Cc1ccc(NC(=O)Cn2ccc([N+](=O)[O-])n2)cc1Cl	none (no result: Measles CPE)
C=CCO/N=C(/C)c1ccc(Oc2cnccn2)cc1	none (no result: Measles CPE)
CC1(C)Cc2c(C#N)c(SCC(=O)c3ccccc3)nc(N3CCOCC3)c2CO1	ROMK primary -3.9 (no result: HSV augment) | ROMK retest 0.053
OC(COc1ccc(CN2CCCCO2)cc1)CN1CCCCC1 (stereo unspecified)	none (no result: Measles CPE)
CN(N)c1nc(-c2ccccc2)nnc1C(F)(F)F	none (no result: ROMK primary)
CC1=CC(C)(C)n2c(O)c(N=NC(N)=S)c3c(C)c(C)cc1c32	none (no result: ROMK primary, Measles CPE, Arbovirus anti)
C/C(=N\NC(=O)CC#N)c1cc2ccc(O)cc2oc1=O	ROMK primary -3.4 (no result: Measles CPE) | ROMK retest 0.056
Cc1cc(C)nc(SCc2cnc(C)nc2N)n1	none (no result: Measles CPE)
COCCn1c(-c2ccccc2)nc2ccccc21	none
Cc1ccc(S(=O)(=O)N2CCC(=O)N(C(COCc3cccc(C)c3)Cc3ccccc3)CC2)cc1 (stereo unspecified)	none
COc1ccc(-n2cccc2/C=C/[N+](=O)[O-])cc1	ROMK primary -5.5 | ROMK retest 0.041
CC(C)CC(=O)Nc1ccccc1N1CCCC1	ROMK primary -6 | ROMK retest inactive
CCOC(=O)c1nc2sc3c(c2c(=O)n1C(C)C(=O)OCC)CCCC3 (stereo unspecified)	none (no result: ROMK primary, Measles CPE)
CN(c1ccc(C(=O)N2CCN(Cc3ccc4c(c3)OCO4)CC2)cc1)S(=O)(=O)c1ccccc1	none (no result: Cl transport mod)
CCOc1ccc2nc(SCC3CC3(Cl)Cl)[nH]c2c1 (stereo unspecified)	none (no result: ROMK primary, Measles CPE, Arbovirus anti)
Cc1ccc(-n2nnc3c(=O)n(CC(=O)OCc4ccccc4)cnc32)cc1	none (no result: ROMK primary)
C=CCOC(=O)C(C#N)c1nc2ccccc2nc1N1CCN(Cc2ccc3c(c2)OCO3)CC1 (stereo unspecified)	ROMK primary -3.2 | ROMK retest 0.063
COCCNC(=O)CN1C(=O)COc2ccc(Cl)cc21	none (no result: HSV augment) | ROMK retest inactive
